For 40 targets, log2 fold change results are on record in the supplement of paper PMC10849652.

About 8,800 targets were measured; listed, in parts, are those with a hit and a random draw of the rest. About 0.5% of all pairs of compound and target were hits. Values without a mark were called inactive.

UniProt Q86YS7, sequence (Q86YS7 whole entry, looked up): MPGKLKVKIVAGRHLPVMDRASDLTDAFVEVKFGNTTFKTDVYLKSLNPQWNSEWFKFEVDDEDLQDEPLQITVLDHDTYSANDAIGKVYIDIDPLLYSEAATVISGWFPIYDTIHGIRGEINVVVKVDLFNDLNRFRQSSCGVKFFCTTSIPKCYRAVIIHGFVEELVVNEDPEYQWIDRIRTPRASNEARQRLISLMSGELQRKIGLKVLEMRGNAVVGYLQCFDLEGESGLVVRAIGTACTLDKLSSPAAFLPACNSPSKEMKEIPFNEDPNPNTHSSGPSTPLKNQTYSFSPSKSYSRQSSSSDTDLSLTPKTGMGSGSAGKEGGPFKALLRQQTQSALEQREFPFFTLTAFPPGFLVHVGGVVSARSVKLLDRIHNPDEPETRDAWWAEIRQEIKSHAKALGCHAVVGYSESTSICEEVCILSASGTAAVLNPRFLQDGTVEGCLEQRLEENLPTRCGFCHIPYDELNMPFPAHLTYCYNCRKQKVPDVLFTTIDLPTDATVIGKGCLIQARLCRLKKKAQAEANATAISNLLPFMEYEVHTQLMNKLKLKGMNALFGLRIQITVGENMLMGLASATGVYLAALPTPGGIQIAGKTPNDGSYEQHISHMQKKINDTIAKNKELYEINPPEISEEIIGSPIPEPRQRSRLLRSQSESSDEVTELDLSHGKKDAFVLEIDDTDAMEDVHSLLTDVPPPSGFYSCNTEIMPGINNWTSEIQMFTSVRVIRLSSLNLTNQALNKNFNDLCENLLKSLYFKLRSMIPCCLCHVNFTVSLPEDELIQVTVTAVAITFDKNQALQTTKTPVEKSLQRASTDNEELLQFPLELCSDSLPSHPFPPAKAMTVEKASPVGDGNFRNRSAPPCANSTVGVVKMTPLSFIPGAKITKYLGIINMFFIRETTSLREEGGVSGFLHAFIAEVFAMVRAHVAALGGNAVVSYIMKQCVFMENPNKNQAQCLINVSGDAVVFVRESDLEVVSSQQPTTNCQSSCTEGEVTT
UniProt Q6P4E1, sequence (Q6P4E1 whole entry, looked up): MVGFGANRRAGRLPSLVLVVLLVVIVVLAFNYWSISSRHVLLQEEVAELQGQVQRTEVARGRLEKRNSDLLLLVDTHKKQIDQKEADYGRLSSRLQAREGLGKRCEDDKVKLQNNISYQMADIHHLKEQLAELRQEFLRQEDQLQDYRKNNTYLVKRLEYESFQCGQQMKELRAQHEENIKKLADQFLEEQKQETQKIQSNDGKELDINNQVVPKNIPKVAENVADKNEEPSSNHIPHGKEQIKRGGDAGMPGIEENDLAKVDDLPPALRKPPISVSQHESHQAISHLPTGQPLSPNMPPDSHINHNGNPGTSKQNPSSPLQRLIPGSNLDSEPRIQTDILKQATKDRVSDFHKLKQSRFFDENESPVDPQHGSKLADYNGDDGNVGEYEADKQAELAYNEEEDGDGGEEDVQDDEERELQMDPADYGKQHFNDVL
UniProt Q9H3Q1, sequence (Q9H3Q1 whole entry, looked up): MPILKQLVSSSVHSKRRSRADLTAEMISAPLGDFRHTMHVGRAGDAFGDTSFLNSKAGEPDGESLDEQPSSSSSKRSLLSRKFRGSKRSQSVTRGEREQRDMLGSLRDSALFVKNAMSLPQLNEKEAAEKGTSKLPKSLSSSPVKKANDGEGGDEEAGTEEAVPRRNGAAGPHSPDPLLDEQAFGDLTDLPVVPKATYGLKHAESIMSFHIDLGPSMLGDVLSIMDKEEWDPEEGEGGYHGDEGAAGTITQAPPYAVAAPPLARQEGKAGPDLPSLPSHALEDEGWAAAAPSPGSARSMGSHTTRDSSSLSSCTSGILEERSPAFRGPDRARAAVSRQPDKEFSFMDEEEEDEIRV
UniProt O43861, sequence (O43861 whole entry, looked up): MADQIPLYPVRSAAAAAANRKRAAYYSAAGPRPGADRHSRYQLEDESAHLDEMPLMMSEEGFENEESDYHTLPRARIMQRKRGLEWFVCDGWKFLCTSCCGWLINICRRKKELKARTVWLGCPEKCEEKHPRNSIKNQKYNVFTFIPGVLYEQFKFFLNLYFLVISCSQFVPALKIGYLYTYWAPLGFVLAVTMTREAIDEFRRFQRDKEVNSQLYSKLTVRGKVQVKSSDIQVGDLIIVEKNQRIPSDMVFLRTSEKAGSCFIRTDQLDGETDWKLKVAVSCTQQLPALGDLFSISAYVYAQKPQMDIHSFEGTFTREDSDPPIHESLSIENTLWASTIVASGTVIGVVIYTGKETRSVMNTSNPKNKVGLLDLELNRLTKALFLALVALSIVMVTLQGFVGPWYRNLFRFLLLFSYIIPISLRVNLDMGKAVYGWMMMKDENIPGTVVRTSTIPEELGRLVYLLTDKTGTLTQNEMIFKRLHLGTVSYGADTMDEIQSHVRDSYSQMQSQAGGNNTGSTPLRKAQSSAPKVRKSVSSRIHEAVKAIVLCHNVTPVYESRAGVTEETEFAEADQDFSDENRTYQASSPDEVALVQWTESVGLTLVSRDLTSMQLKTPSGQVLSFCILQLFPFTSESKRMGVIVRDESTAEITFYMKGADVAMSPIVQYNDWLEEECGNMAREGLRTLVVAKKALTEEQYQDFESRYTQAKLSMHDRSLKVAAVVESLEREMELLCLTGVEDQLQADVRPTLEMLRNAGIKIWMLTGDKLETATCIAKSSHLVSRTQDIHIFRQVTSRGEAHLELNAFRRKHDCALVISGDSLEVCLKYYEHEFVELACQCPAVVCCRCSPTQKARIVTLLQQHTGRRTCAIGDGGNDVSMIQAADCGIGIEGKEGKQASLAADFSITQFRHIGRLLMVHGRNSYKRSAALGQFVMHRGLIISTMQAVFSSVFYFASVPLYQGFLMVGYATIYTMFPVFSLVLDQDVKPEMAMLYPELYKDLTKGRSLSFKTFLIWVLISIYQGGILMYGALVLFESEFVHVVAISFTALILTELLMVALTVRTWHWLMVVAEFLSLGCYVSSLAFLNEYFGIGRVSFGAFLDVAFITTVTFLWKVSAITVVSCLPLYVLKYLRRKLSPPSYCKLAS
UniProt P21127, sequence (P21127 whole entry, looked up): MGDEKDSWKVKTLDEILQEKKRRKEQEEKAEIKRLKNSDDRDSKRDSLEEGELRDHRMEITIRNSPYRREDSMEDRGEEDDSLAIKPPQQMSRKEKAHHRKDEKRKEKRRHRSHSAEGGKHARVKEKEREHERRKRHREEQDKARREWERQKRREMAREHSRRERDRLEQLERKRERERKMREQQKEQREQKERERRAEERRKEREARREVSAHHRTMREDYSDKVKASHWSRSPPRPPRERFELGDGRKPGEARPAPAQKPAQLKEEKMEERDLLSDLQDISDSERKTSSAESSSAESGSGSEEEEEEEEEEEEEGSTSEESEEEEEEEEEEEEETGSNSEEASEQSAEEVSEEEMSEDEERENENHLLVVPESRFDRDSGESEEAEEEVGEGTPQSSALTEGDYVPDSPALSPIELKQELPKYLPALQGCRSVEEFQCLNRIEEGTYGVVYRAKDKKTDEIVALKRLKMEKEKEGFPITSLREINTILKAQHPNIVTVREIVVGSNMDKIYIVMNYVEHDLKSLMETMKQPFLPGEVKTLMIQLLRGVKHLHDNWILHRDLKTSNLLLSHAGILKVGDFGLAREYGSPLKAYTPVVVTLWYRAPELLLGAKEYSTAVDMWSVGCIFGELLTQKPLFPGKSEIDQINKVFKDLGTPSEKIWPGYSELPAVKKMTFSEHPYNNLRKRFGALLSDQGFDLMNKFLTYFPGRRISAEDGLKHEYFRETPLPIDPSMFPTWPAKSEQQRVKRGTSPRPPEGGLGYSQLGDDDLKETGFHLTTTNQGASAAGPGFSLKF
UniProt P98196, sequence (P98196 whole entry, looked up): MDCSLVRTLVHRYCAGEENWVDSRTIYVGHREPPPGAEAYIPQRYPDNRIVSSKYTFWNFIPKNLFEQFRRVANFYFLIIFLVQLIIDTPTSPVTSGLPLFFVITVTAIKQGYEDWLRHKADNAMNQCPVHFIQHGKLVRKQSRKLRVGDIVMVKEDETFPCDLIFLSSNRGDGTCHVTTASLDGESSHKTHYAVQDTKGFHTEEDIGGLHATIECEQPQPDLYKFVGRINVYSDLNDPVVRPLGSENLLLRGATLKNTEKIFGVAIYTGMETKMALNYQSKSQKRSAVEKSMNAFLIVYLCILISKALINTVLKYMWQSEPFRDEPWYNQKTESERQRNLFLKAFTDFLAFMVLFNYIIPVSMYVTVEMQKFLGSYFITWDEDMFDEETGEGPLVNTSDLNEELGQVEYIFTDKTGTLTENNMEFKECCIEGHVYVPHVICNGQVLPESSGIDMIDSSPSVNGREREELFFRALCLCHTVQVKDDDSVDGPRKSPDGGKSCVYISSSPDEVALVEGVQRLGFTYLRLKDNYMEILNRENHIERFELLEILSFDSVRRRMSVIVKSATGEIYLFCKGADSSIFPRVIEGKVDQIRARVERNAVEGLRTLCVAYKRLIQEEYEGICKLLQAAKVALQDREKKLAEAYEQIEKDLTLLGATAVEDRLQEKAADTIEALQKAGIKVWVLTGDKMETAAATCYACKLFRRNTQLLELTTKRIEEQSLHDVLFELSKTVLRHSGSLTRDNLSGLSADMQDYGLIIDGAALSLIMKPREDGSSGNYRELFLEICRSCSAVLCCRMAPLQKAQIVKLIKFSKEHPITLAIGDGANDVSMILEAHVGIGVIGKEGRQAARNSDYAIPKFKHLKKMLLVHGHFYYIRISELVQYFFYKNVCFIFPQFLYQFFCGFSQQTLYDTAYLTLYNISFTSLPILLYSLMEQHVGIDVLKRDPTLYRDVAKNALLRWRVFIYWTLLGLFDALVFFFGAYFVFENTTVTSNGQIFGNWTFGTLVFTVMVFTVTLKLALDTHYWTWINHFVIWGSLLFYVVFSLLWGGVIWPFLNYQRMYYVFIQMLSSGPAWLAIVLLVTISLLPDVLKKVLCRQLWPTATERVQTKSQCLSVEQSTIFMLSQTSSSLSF
UniProt P45973, sequence (P45973 whole entry, looked up): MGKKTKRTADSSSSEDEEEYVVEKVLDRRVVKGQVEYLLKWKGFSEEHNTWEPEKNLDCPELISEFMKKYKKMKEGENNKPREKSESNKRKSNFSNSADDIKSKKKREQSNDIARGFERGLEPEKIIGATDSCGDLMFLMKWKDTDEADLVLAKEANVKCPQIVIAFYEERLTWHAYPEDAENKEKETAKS

Compound in the first test: CS(=O)(=O)N1CCN(Cc2cc3nc(-c4cccc5[nH]ncc45)nc(N4CCOCC4)c3s2)CC1 [pictilisib]
Put plainly: log2 fold change, soluble protein after heating vs DMSO (PISA); higher = thermal stabilisation; K562 lysate, 10 uM; active = over 0.2 and 3.5 SD of the protein, either way, in both replicates (recomputed). The gist of the method: (§1)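 Pellets of K562 cells were dounce-homogenised in PBS pH 7.4 with 1 mM MgCl2, and the crude extract was held at 1 mg/mL protein for a 30 min treatment with 10 μM compound. Aliquots were heated for 3 min over 48°C-58°C and pooled before NP-40 was added to 0.5% at 4°C. The supernatant from 21,000xg for 90 min was quantified by TMTpro 16plex LC-MS/MS with channel sums equalised. Values are reported from duplicates as log-two fold change in thermal stability relative to solvent controls.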
AURKAIP1 (UniProt Q9NWT8): the log2 fold change is 0.051.

For CDC42BPA isoform 6 (UniProt Q5VT25), the log2 fold change is -0.041.

With BMS1 (UniProt Q14692), the log2 fold change was -0.052.

With ATP9B (UniProt O43861), the log2 fold change is -0.269.

BUD23 isoform 3 (UniProt O43709): the log2 fold change was -0.017.

In the case of ATXN2 (UniProt F8WB05), the log2 fold change is 0.005.

Turning to ATP11A (UniProt P98196), the log2 fold change is -0.087.

Regarding C8orf37 (UniProt Q96NL8), the log2 fold change was 0.006.

In the case of CELF2 isoform 3 (UniProt O95319), the log2 fold change is 0.032.

Take CDS2 (UniProt O95674): the log2 fold change is -0.007.

Take CAMLG (UniProt P49069): the log2 fold change is -0.039.

Turning to CAPNS1 (UniProt P04632), the log2 fold change is 0.024.

For the target C12orf45 (UniProt Q8N5I9), the log2 fold change is -0.031.

With CDK9 isoform 2 (UniProt P50750), the log2 fold change was 0.034.

As to CCPG1 isoform 5 (UniProt Q9ULG6), the log2 fold change was -0.038.

For the target CELF1 isoform 4 (UniProt Q92879), the log2 fold change is 0.023.

On to CDC42EP4 (UniProt Q9H3Q1), for which the log2 fold change was 0.029.

As to BLOC1S6 (UniProt Q9UL45), the log2 fold change was -0.037.

Consider CCNB2 (UniProt O95067), for which the log2 fold change was -0.091.

With CASP3 (UniProt P42574), the log2 fold change was -0.021.

As to CHAC2 (UniProt Q8WUX2), the log2 fold change is -0.011.

For CBX5 (UniProt P45973), the log2 fold change was 0.024.

For the target ATG7 (UniProt O95352), the log2 fold change was -0.002.

As to CHAF1A (UniProt Q13111), the log2 fold change is 0.063.

For the target C9orf72 (UniProt Q96LT7), the log2 fold change was -0.112.

Consider ATRIP (UniProt Q8WXE1), for which the log2 fold change was 0.187.

As for CAMK2G isoform 8 (UniProt Q13555), the log2 fold change is -0.008.

As for CCT6A (UniProt P40227), the log2 fold change was 0.008.

In the case of C2CD5 isoform 3 (UniProt Q86YS7), the log2 fold change is -0.029.

CHCHD4 isoform 2 (UniProt Q8N4Q1): the log2 fold change is 0.092.

Consider C19orf54 (UniProt Q5BKX5), for which the log2 fold change was -0.089.

With BPHL (UniProt Q86WA6), the log2 fold change was -0.366 (active).

In the case of CCNB1 (UniProt P14635), the log2 fold change is -0.01.

Take CDK11B (UniProt P21127): the log2 fold change was -0.006.

In the case of C3 (UniProt P01024), the log2 fold change is -0.01.

In the case of CASC4 (UniProt Q6P4E1), the log2 fold change is 0.069.

In the case of BRD2 isoform 2 (UniProt P25440), the log2 fold change is 0.012.

In the case of CDAN1 (UniProt Q8IWY9), the log2 fold change was -0.05.

With CCDC85B (UniProt Q15834), the log2 fold change is -0.042.

Take CARS isoform 3 (UniProt P49589): the log2 fold change was -0.006.

Compound in a further test: C[C@@H](Oc1cc(-c2cnn(C3CCNCC3)c2)cnc1N)c1c(Cl)ccc(F)c1Cl [crizotinib]
Described as above. In short, it runs like this:
as §1
Consider AURKAIP1 (UniProt Q9NWT8), for which the log2 fold change is 0.021.

Consider CDC42BPA isoform 6 (UniProt Q5VT25), for which the log2 fold change is -0.061.

In the case of BMS1 (UniProt Q14692), the log2 fold change was -0.058.

Regarding ATP9B (UniProt O43861), the log2 fold change was 0.032.

Consider BUD23 isoform 3 (UniProt O43709), for which the log2 fold change was 0.07.

ATXN2 (UniProt F8WB05): the log2 fold change is -0.023.

With ATP11A (UniProt P98196), the log2 fold change was -0.005.

With C8orf37 (UniProt Q96NL8), the log2 fold change was 0.043.

CELF2 isoform 3 (UniProt O95319): the log2 fold change was 0.072.

With CDS2 (UniProt O95674), the log2 fold change was 0.031.

Consider CAMLG (UniProt P49069), for which the log2 fold change is 0.014.

Take CAPNS1 (UniProt P04632): the log2 fold change was 0.047.

For C12orf45 (UniProt Q8N5I9), the log2 fold change is 0.042.

Consider CDK9 isoform 2 (UniProt P50750), for which the log2 fold change is 0.067.

As for CCPG1 isoform 5 (UniProt Q9ULG6), the log2 fold change was 0.006.

CELF1 isoform 4 (UniProt Q92879): the log2 fold change is 0.032.

Regarding CDC42EP4 (UniProt Q9H3Q1), the log2 fold change is -0.017.

In the case of BLOC1S6 (UniProt Q9UL45), the log2 fold change was 0.062.

For CCNB2 (UniProt O95067), the log2 fold change was -0.018.

In the case of CASP3 (UniProt P42574), the log2 fold change was 0.001.

CHAC2 (UniProt Q8WUX2): the log2 fold change is 0.003.

Regarding CBX5 (UniProt P45973), the log2 fold change is -0.023.

Turning to ATG7 (UniProt O95352), the log2 fold change was -0.015.

Take CHAF1A (UniProt Q13111): the log2 fold change was 0.012.

Consider C9orf72 (UniProt Q96LT7), for which the log2 fold change was 0.082.

As for ATRIP (UniProt Q8WXE1), the log2 fold change was 0.012.

As for CAMK2G isoform 8 (UniProt Q13555), the log2 fold change was -0.177.

On to CCT6A (UniProt P40227), for which the log2 fold change was 0.026.

Regarding C2CD5 isoform 3 (UniProt Q86YS7), the log2 fold change was -0.028.

With CHCHD4 isoform 2 (UniProt Q8N4Q1), the log2 fold change was -0.085.

As for C19orf54 (UniProt Q5BKX5), the log2 fold change is -0.019.

With BPHL (UniProt Q86WA6), the log2 fold change is 0.099.

CCNB1 (UniProt P14635): the log2 fold change was -0.024.

Turning to CDK11B (UniProt P21127), the log2 fold change was 0.461 (active).

With C3 (UniProt P01024), the log2 fold change was 0.042.

With CASC4 (UniProt Q6P4E1), the log2 fold change is 0.019.

As to BRD2 isoform 2 (UniProt P25440), the log2 fold change is 0.024.

CDAN1 (UniProt Q8IWY9): the log2 fold change is -0.038.

Turning to CCDC85B (UniProt Q15834), the log2 fold change was 0.006.

Consider CARS isoform 3 (UniProt P49589), for which the log2 fold change was 0.019.
